Reference: PubChem BioAssay (Tox21)
Inconclusive results are not listed. Calls of active or inactive are those of the source. Unless noted, calls come from the whole dose curve; as a rule, active = well fitted curve in the direction sought with a large enough effect in the repeat runs; inconclusive = weak or mixed curves; inactive = no such curve, though single readings can be large; an effect the other way counts as inactive or inconclusive.

Tests used:
[1] = qHTS assay to identify small molecule agonists of the peroxisome proliferator-activated receptor delta (PPARd) signaling pathway - cell viability counter screen (AID 743211); note: % is set by controls: 0 for no effect and ±100 for the full control effect; nearly all actives have a fitted effect of over 55% in size
Method in brief: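 Multiplexed format: after the 2 h room-temperature LiveBLAzer B/G FRET step, CellTiter-Glo was added to the same wells. Luminescence after 30 min gave cell viability; compound exposure was 17 h at 37C.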

[2] = biological target: Peroxisome proliferator-activated receptor delta (Homo sapiens) (UniProt Q03181); test: qHTS assay to identify small molecule agonists of the peroxisome proliferator-activated receptor delta (PPARd) signaling pathway (AID 743212; calls by dose curve; note: % is set by controls: 0 for no effect and ±100 for the full control effect)
Peroxisome proliferator-activated receptor delta (Homo sapiens), sequence (Q03181 whole entry, looked up): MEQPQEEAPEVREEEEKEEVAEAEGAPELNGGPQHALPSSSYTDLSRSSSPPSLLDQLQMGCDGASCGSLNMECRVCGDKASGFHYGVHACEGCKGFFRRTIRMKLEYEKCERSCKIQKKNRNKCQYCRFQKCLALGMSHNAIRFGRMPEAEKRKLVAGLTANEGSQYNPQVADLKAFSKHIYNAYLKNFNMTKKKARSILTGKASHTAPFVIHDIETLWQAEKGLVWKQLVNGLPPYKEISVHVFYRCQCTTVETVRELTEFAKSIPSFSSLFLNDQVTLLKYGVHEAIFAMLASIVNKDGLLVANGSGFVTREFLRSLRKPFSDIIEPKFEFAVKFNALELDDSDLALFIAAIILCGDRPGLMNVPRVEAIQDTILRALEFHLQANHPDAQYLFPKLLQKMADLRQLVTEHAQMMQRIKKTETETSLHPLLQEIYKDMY
Method in brief: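 GeneBLAzer PPARd UAS-bla HEK293H cells (beta-lactamase reporter under UAS control), plated and rested 5 h at 37 C, then exposed to compounds in DMSO at 37 C; LiveBLAzer B/G FRET substrate added, 2 h room temperature, fluorescence read.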

[3] = qHTS assay to identify small molecule antagonists of the peroxisome proliferator-activated receptor delta (PPARd) signaling pathway - cell viability counter screen (AID 743213); note: % is set by controls: 0 for no effect and ±100 for the full control effect; nearly all actives have a fitted effect of over 50% in size
Method in brief: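 HEK293H cells with the PPARd UAS-bla reporter, co-treated 17 h at 37 C with compounds and L165041 (300 nM final), were lysed with CellTiter-Glo. Luminescence indicated viable cell content.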

[4] = biological target: Peroxisome proliferator-activated receptor delta (Homo sapiens) (UniProt Q03181); test: qHTS assay to identify small molecule antagonists of the peroxisome proliferator-activated receptor delta (PPARd) signaling pathway (AID 743215; active = well fitted inhibition curve with a large enough effect in the signal ratio in the repeat runs, not every such curve was filed as active; the % refers to the signal ratio;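 note: cells stimulated with agonist L165041 at 300 nM final during compound exposure; series mostly up to about 62 µM; % is set by controls: 0 for no effect and ±100 for the full control effect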)
Method in brief: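 PPARd-bla HEK293H cells (UAS-bla reporter) preincubated 5 h, then given compound plus 300 nM final L165041 agonist for 17 h at 37 C. Beta-lactamase activity read by LiveBLAzer B/G FRET substrate fluorescence after 2 h at room temperature.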

[5] = biological target: Bile acid receptor (Homo sapiens) (UniProt Q96RI1); test: qHTS assay to identify small molecule antagonists of the farnesoid-X-receptor (FXR) signaling pathway (AID 743217; active = well fitted inhibition curve with a large enough effect in the signal ratio in the repeat runs, not every such curve was filed as active; the % refers to the signal ratio; note: % is set by controls: 0 for no effect and ±100 for the full control effect)
Bile acid receptor (Homo sapiens), sequence (Q96RI1 whole entry, looked up): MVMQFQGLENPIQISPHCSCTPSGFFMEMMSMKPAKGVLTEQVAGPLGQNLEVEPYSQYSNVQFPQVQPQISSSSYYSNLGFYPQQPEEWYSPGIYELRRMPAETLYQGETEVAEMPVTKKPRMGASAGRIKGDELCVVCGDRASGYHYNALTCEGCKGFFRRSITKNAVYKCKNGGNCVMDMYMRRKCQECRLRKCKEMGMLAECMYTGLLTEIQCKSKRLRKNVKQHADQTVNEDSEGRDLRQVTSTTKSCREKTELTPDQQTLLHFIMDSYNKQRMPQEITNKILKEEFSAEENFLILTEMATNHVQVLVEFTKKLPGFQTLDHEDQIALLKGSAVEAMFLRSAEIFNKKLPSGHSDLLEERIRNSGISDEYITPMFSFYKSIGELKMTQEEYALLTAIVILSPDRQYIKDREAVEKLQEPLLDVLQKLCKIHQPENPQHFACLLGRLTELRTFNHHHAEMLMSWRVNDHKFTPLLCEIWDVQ
Method in brief: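 FXR-UAS-bla HEK 293T cells (beta-lactamase reporter) given compound plus chenodeoxycholic acid (50 uM final), 16 h at 37C. LiveBLAzer B/G FRET substrate added for 2 h at room temperature; fluorescence read.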

[6] = biological target: Bile acid receptor (Homo sapiens) (UniProt Q96RI1); test: qHTS assay to identify small molecule agonists of the farnesoid-X-receptor (FXR) signaling pathway (AID 743220; active = well fitted activation curve with a large enough effect in the signal ratio in the repeat runs, not every such curve was filed as active; the % refers to the signal ratio; note: % is set by controls: 0 for no effect and ±100 for the full control effect)
Method in brief: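 Beta-lactamase reporter under UAS control in GeneBLAzer FXR HEK 293T cells (5000/well) measured with LiveBLAzer FRET substrate after 2 h at room temperature. Compound exposure lasted 16 h at 37C.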

[7] = qHTS assay to identify small molecule antagonists of the farnesoid-X-receptor (FXR) signaling pathway - cell viability counter screen (AID 743221; active = well fitted cell-killing curve with a large enough effect in the repeat runs, not every such curve was filed as active; note: % is set by controls: 0 for no effect and ±100 for the full control effect; nearly all actives have a fitted effect of over 50% in size)
Method in brief: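 CellTiter-Glo, 30 min RT, luminescence; same wells as the LiveBLAzer FRET read. Cells: FXR-UAS-bla HEK 293T. Treatment: compound with chenodeoxycholic acid 50 uM final, 16 h at 37 C.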

[8] = biological target: Vitamin D3 receptor (Homo sapiens) (UniProt P11473); test: qHTS assay to identify small molecule agonists of the vitamin D receptor (VDR) signaling pathway (AID 743222; calls by dose curve; note: % is set by controls: 0 for no effect and ±100 for the full control effect)
Vitamin D3 receptor (Homo sapiens), sequence (P11473 whole entry, looked up): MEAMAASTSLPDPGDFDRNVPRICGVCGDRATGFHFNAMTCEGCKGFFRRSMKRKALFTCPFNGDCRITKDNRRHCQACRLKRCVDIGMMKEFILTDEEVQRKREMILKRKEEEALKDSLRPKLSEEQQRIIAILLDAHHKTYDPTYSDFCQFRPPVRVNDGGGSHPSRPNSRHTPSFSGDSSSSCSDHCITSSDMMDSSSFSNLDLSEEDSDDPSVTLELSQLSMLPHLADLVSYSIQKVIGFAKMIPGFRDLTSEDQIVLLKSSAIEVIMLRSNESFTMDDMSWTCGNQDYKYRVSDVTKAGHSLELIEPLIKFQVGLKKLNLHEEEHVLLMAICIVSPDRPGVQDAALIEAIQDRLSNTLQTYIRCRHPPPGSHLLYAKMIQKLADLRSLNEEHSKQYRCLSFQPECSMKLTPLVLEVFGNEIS
Method in brief: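 VDR-bla cells plated 4 h at 37 C, then exposed to compounds for 16 h at 37 C. Beta-lactamase reporter activity measured by fluorescence after 2 h room-temperature loading with LiveBLAzer B/G FRET substrate.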

[9] = biological target: Vitamin D3 receptor (Homo sapiens) (UniProt P11473); test: qHTS assay to identify small molecule antagonists of the vitamin D receptor (VDR) signaling pathway (AID 743223; active = well fitted inhibition curve with a large enough effect in the signal ratio in the repeat runs, not every such curve was filed as active; the % refers to the signal ratio; note: % is set by controls: 0 for no effect and ±100 for the full control effect)
Method in brief: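 After VDR-bla cells are plated and left 4 h at 37C, DMSO-dissolved compounds and 3 nM (final) calcitriol agonist are added. Incubation continues 16 h at 37C; FRET beta-lactamase substrate then develops 2 h at room temperature.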

[10] = qHTS assay to identify small molecule agonists of the vitamin D receptor (VDR) signaling pathway - cell viability counter screen (AID 743224); note: series mostly up to about 63 µM; % is set by controls: 0 for no effect and ±100 for the full control effect; nearly all actives have a fitted effect of over 50% in size
Method in brief: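 VDR-bla cells, 4 h after plating, exposed to compounds for 16 h at 37C; viability then read in the same wells as CellTiter-Glo luminescence after 30 min at room temperature, following the bla FRET read.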

[11] = qHTS assay to identify small molecule antagonists of the vitamin D receptor (VDR) signaling pathway - cell viability counter screen (AID 743225); note: % is set by controls: 0 for no effect and ±100 for the full control effect; nearly all actives have a fitted effect of over 50% in size
Method in brief: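 Cytotoxicity toward the VDR-bla HEK 293T line was scored by ATP-based CellTiter-Glo luminescence, read in the wells already used for the beta-lactamase readout after 16 h compound treatment under 3 nM 1-alpha,25-dihydroxyvitamin D3 stimulation.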

[12] = qHTS assay to identify small molecule agonists of the NFkB signaling pathway (AID 1159509; active = well fitted curve in the direction sought with a large enough effect in the signal ratio in the repeat runs, not every such curve was filed as active; the % refers to the signal ratio)
Method in brief: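 NFkB-bla ME-180 cells with a beta-lactamase reporter under an NF-kB response element were plated overnight, treated with compounds in DMSO for 5 hr at 37 C, then loaded with FRET substrate for 1.5 hr at room temperature.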

[13] = qHTS assay to identify small molecule agonists of the NFkB signaling pathway - cell viability counter screen (AID 1159515; calls by dose curve; note: series mostly up to about 61 µM; % is set by controls: 0 for no effect and ±100 for the full control effect; nearly all actives have a fitted effect of over 55% in size)
Method in brief: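 NFkB-bla ME-180 cells, 2,000/well, plated overnight at 37 C; compound added for 5 hr at 37 C. Viability read in the same wells as the bla reporter, by CellTiter-Glo luminescence after 30 min at room temperature.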

[14] = qHTS assay to identify small molecule agonists of the endoplasmic reticulum stress response signaling pathway (AID 1159516; active = well fitted activation curve with a large enough effect in the signal ratio in the repeat runs, not every such curve was filed as active; the % refers to the signal ratio; note: % is set by controls: 0 for no effect and ±100 for the full control effect)
Method in brief: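 CellSensor ESRE-bla HeLa cells, 1,500 per well, plated overnight, then exposed to compounds for 5 hr at 37 C. Beta-lactamase reporter read with LiveBLAzer B/G FRET substrate after 2 hr at room temperature, 405 nm excitation, 460 and 530 nm emission.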

[15] = qHTS assay to identify small molecule agonists of the endoplasmic reticulum stress response signaling pathway - cell viability counter screen (AID 1159517; calls by dose curve)
Method in brief: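 Luminescence readout: CellTiter-Glo, 30 min RT, same wells as the ESRE-bla reporter read. HeLa ESRE-bla, 1,500 cells/well, o/n 37 C; cpd 5 hr 37 C/5% CO2.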

[16] = qHTS assay to identify small molecule antagonists of the retinoid-related orphan receptor gamma (ROR-gamma) signaling pathway - cell viability counter screen (AID 1159520)
Method in brief: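 Tet-on ROR gamma CHO cells (1,000/well) were plated 4 hr, given compounds in DMSO for 2 hr at 37 C, then induced with 1 uM final doxycycline for 16 hr. Viability was read as ATP by CellTiter-Glo luminescence after 30 min.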

[17] = biological target: Nuclear receptor ROR-gamma (Homo sapiens) (UniProt P51449); test: qHTS assay to identify small molecule antagonists of the retinoid-related orphan receptor gamma (ROR-gamma) signaling pathway (AID 1159521)
Method in brief: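 Readout: ONE-Glo luciferase luminescence, 30 min at room temperature. System: Tet-on RORγ CHO, RORE-LUC. Sequence: compound 2 h, doxycycline 1 uM final, 16 h at 37 C.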

[18] = qHTS assay to identify small molecule agonists of the AP-1 signaling pathway - cell viability counter screen (AID 1159525; calls by dose curve; note: nearly all actives have a fitted effect of over 55% in size)
Method in brief: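 ME-180 AP-1-bla, 2500 cells/well, Opti-MEM + 0.5% dialyzed FBS; overnight 37 °C; cpd 15-pt titration, 5 h 37 °C; CellTiter-Glo 30 min RT; luminescence read; normalised to TOAB and DMSO controls.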

[19] = qHTS assay to identify small molecule agonists of the AP-1 signaling pathway (AID 1159526; calls by dose curve; note: % is set by controls: 0 for no effect and ±100 for the full control effect)
[20] = qHTS assay to identify small molecule agonists of the farnesoid-X-receptor (FXR) signaling pathway - cell viability counter screen (AID 743218); note: % is set by controls: 0 for no effect and ±100 for the full control effect; nearly all actives have a fitted effect of over 45% in size
Method in brief: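 FXR-UAS-bla HEK 293T cells exposed to compounds for 16 h at 37C. Cytotoxicity read in the same wells by CellTiter-Glo luminescence after 30 min at room temperature, following the beta-lactamase FRET read.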

N#Cc1ccccc1O
inactive: outcome [1] | outcome [2] | outcome [3] | outcome [4] | outcome [5] | outcome [6] | outcome [7] | outcome [8] | outcome [9] | outcome [10] | outcome [11] | outcome [12] | outcome [13] | outcome [14] | outcome [15] | outcome [16] | outcome [17] | outcome [18] | outcome [19]

C[C@]12CCC(=O)C=C1CC[C@H]1[C@@H]3CC[C@](O)(C(=O)CO)[C@@]3(C)C[C@H](O)[C@@]12F
inactive: outcome [1] | outcome [2] | outcome [3] | outcome [4] | outcome [5] | outcome [6] | outcome [7] | outcome [10] | outcome [11] | outcome [12] | outcome [13] | outcome [14] | outcome [15] | outcome [16] | outcome [17] | outcome [18] | outcome [19]

C/C=C(\C)C(=O)OCCc1ccccc1
inactive: outcome [1] | outcome [2] | outcome [3] | outcome [4] | outcome [5] | outcome [20] | outcome [6] | outcome [7] | outcome [11] | outcome [12] | outcome [13] | outcome [14] | outcome [15] | outcome [16] | outcome [17] | outcome [18] | outcome [19]

NCCOCCN
inactive: outcome [1] | outcome [2] | outcome [3] | outcome [4] | outcome [20] | outcome [7] | outcome [8] | outcome [9] | outcome [10] | outcome [12] | outcome [13] | outcome [14] | outcome [15] | outcome [16] | outcome [17] | outcome [18] | outcome [19]

CCn1cc(C(=O)O)c(=O)c2cnc(N3CCCC3)nc21
inactive: activity change, negative = cytotoxicity [1] 3.01% [at 13.2 µM] | activation [2] -4.9% [at 13.2 µM] | viability change, negative = cytotoxic [3] -17.7% [at 13.7 µM] | ratio activity, negative = inhibition [4] -14.6% [at 13.7 µM] | activity change, negative = inhibition [5] 6.21% [at 13.2 µM] | viability change, negative = cytotoxic [20] -3.43% [at 13.2 µM] | activation [6] -0.921% [at 13.2 µM] | activity change, negative = cytotoxicity [7] -0.638% [at 13.2 µM] | activity change, negative = cytotoxicity [10] 7.07% [at 13.2 µM] | viability change, negative = cytotoxic [11] -2.96% [at 6.95 µM] | activation [12] 0.219% [at 6.95 µM] | activity, negative = cytotoxic [13] -27.6% [at 6.95 µM] | activation [14] 1.19% [at 6.95 µM] | activity change, negative = cytotoxicity [15] -11.8% [at 6.95 µM] | activity, negative = cytotoxicity [16] 1.16% [at 8.39 µM] | activity change, negative = inhibition [17] 14.3% [at 8.39 µM] | viability change, negative = cytotoxic [18] 0.489% [at 6.97 µM] | activation [19] -6.77% [at 6.97 µM]

Cc1ccccc1C(N)=O
inactive: outcome [1] | outcome [2] | outcome [3] | outcome [4] | outcome [5] | outcome [20] | outcome [6] | outcome [7] | outcome [10] | outcome [11] | outcome [12] | outcome [13] | outcome [14] | outcome [15] | outcome [16] | outcome [17] | outcome [18] | outcome [19]

O=C1CCCCO1
inactive: outcome [1] | outcome [2] | outcome [3] | outcome [4] | outcome [20] | outcome [7] | outcome [8] | outcome [10] | outcome [12] | outcome [13] | outcome [14] | outcome [15] | outcome [16] | outcome [17] | outcome [18] | outcome [19]

COc1cc2c(cc1OC)C(=O)C(CC1CCN(Cc3ccccc3)CC1)C2 (centres undefined)
inactive: outcome [1] | outcome [2] | outcome [3] | outcome [4] | outcome [20] | outcome [6] | outcome [7] | outcome [10] | outcome [11] | outcome [12] | outcome [13] | outcome [14] | outcome [15] | outcome [16] | outcome [17] | outcome [18] | outcome [19]
